# Rows were chosen to be rich in hits. Some 2.4% of all compounds tested hit in one or more screens of this group.
# ANO1 activ: mouse TMEM16A channel activation, primary screen; 0.3% of 340,000 active; HEK293 TMEM16A/YFP-H148Q/I152L, iodide quench fluorescence; hits give low values; Q8BHY3; B-score at 10 µM;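 active = fluorescence-ratio B-score plate-corrected deviation score at least 3 library SD below zero, with starting fluorescence score within 5 deviations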;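 note: channel opened by trigger with iodide after compound preincubation; score built on the fluorescence ratio of max minus min over baseline; more negative score means more quench and so TMEM16A activation or potentiation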
# CRFR2-BP ag: CRF-BP/CRF-R2 complex agonism; HEK293 CRF-R2/CRF-BP, calcium dye fluorescence (FLIPR); percent of saturating CRF peptide response; activation, % at 13.2 µM; 0.46% of 350,000 active;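 active = activation of at least 50%, plus an integration ratio under a set limit after plate pattern correction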;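 note: plate controls were neutral control wells without compound for no effect and CRF at EC100 for full effect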
# Cardiac RTF inh: cardiac RTF calcium desensitization; P19429+P45379; IANBD-labeled cardiac RTF, Ca2+ fluorescence; inhibition, % at 7.15 µM; 0.12% of 340,000 active; AID 493244;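 active = inhibition above the mean inhibition of all tested compounds plus 3 SD, cut at about 17% in these data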;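 note: assay run at fixed EC70 calcium of 1.6 mM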
# ANO1 block: blocks the mouse calcium-activated chloride channel TMEM16A | Q8BHY3 | HEK293 TMEM16A/YFP iodide influx fluorescence, ionomycin | normalized B-score (activity score, 25-100; higher = stronger inhibition) at 10 µM | 1.2% of 310,000 active | AID 588511;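 active = ratio plate-corrected score three or more library SD toward inhibition, starting fluorescence score within five deviations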;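 note: score derived from kinetic fluorescence span divided by baseline fluorescence per well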
# cardiac RTF act: cardiac RTF calcium sensitization. P19429+P45379. IANBD-labeled TnC RTF fluorescence at EC20 calcium; 0% EC20 calcium, 100% full calcium. activation, % at 7.2 µM. 0.24% of 340,000 active. AID 493008;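 active = activation above the mean over all tested compounds plus 3 SD, cut at about 30% in these data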;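 note: rise in fluorescence read as greater calcium sensitivity of cardiac thin filaments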
# CRFBP-R2 block: CRF-BP/CRF-R2 complex antagonism. HEK293 CRF-R2/CRF-BP, CRF-induced calcium fluorescence. 0.59% of 350,000 active. inhibition, % at 11.8 µM;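 active = inhibition of the ligand-induced calcium signal above about 50% at the single tested concentration, limit read from the data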
# TMEM16A reconf: reconfirmed blocker of mouse TMEM16A calcium-activated chloride channel. 39% of 2,300 active. AID 652189. HEK293 TMEM16A/YFP-H148Q, iodide quench fluorescence; ionomycin added to raise cell calcium. inhibition, % at 10 µM. shares compounds with ANO1 block;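 active = mean duplicate percent inhibition, scaled so buffer wells are 0 and the reference blocker 100, over three buffer SD above buffer mean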
# TMEM16A Ca cntr: calcium mobilization counter-screen hit for TMEM16A inhibitor series; calcium response (% of ionomycin), % at 10 µM; shares compounds with ANO1 block; 2% of 2,300 active; TMEM16A/YFP HEK293, Fluo4 calcium mobilization;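 active = duplicate-averaged calcium signal over 20% of the ionomycin maximum, relative to buffer baseline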;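 note: each well's signal is peak minus trough fluorescence divided by its pre-addition baseline; 0% = buffer wells and 100% = ionomycin wells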
# Parental YFP cnt: counter-screen for TMEM16A inhibitors: effect in parental YFP-HEK293 cells; shares compounds with ANO1 block; 2,300 tested, under 10 active; iodide YFP quench, ionomycin; AID 652233; YFP ratio F(max-min)/F0 at 10 µM;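 active = yellow fluorescent protein signal ratio exceeding the buffer control mean by over 5 SD of those controls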;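 note: ratio is mean of duplicate wells from kinetic YFP trace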
# ClC-1 inh: rat ClC-1 inhibition, TMEM16A specificity screen; shares compounds with ANO1 block; 2,300 tested, under 10 active; AID 652236; CHO ClC-1-YFP, iodide influx fluorescence quench; iodide control reads 0, buffer control 100; ratio percent, % at 10 µM;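 active = duplicate-mean ratio percent above the mean of iodide-only control wells, which defines zero, plus 5 of their SD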;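 note: higher percent means stronger block of ClC-1 iodide influx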
# Target sequence (P35524 whole entry, looked up): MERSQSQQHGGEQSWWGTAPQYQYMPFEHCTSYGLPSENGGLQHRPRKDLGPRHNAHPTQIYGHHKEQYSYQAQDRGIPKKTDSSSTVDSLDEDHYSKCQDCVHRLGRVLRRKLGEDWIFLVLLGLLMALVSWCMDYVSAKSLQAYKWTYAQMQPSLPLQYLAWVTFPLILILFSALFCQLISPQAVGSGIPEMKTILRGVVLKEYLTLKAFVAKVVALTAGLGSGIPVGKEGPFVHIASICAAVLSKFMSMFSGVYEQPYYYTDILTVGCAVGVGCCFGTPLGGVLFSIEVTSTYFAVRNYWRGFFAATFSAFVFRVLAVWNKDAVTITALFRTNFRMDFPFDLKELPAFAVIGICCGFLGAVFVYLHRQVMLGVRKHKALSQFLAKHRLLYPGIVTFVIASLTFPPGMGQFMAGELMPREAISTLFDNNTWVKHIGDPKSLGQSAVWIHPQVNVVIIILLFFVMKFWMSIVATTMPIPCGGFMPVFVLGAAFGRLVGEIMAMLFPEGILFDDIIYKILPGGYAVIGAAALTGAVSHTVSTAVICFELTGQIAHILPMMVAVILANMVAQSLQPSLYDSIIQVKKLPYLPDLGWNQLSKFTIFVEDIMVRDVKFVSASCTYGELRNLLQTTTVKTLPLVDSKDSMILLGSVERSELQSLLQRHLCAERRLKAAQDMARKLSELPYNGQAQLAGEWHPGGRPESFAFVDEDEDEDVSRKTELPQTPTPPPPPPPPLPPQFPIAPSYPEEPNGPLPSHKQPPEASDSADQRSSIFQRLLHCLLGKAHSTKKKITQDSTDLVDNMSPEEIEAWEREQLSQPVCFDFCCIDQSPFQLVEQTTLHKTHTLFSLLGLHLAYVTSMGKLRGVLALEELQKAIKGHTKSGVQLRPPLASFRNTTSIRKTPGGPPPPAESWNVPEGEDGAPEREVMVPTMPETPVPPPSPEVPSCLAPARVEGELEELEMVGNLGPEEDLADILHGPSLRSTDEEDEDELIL
# The depositor's hits bear a star; i = inactive; · = no result given.
SMILES,ANO1 activ,CRFR2-BP ag,Cardiac RTF inh,ANO1 block,cardiac RTF act,CRFBP-R2 block,TMEM16A reconf,TMEM16A Ca cntr,Parental YFP cnt,ClC-1 inh
Clc1ccc(-c2nnc(Sc3nc4ccccc4o3)c3ccccc23)cc1,i,0,-4,i,-4,14,·,·,·,·
COc1cc2c(cc1NC(=O)c1cc(-c3ccncc3)nc3ccc(C)cc13)oc1ccccc12,i,1,0,25*,0,1,i,i,-1.2,-6
CCN(CC)C(=O)C(=O)c1cccn1-c1cccc(OC)c1C#N,i,1,-8,i,-7,-13,·,·,·,·
O=C(COC(=O)/C=C/c1ccco1)Nc1cc(S(=O)(=O)N2CCOCC2)ccc1Cl,i,-1,-3,·,-2,1,·,·,·,·
COc1ccccc1OCCn1cc(C#N)c2ccccc21,i,-1,-1,i,-2,6,·,·,·,·
CC1c2cc3c(cc2CCN1C(=O)c1ccc(Cl)cc1)OCCCO3 (configuration not stated),i,-2,-2,25*,-5,-13,i,i,-1,-9
O=C(CSc1nc2ccccc2o1)Nc1ccccc1N1CCCCCC1,i,0,7,25*,-2,11,i,i,-1.3,-8
CCOCCCNC(=O)N1CCOCC1,i,1,7,i,-1,-1,·,·,·,·
Cc1ccsc1C(=O)N1CCC(CO)(Cc2ccccc2)CC1,i,-1,4,i,1,14,·,·,·,·
CCN(CC)c1ccc(/C=C2/C(=O)ON=C2C)cc1,i,17,-33,i,8,-47,·,·,·,·
Cc1cc2c(NCCc3ccccc3)ncnc2s1,i,-2,-4,25*,5,5,24%*,i,-1.1,-14
CCN(CC)c1ccc(C=Nc2cc(C)cc(C)c2)c(O)c1,-5.2*,3,0,25*,3,-16,i,i,-1.1,-3
CCOC(=O)c1c(CC(C)C)csc1NC(=O)CCl,i,1,-2,i,-4,1,·,·,·,·
COc1ccc(Cl)cc1NC(=O)CSc1nnc(Cc2ccc(C)cc2)c(=O)[nH]1,i,-2,7,25*,-6,32,i,i,-0.94,-17
COc1ccccc1-c1ccc(SCC(=O)N2CCOCC2)nn1,i,-1,-2,i,-2,2,·,·,·,·
COc1cccc(/C=N/N2C(=O)CSC2=S)c1O,i,0,-3,i,-3,12,·,·,·,·
COc1ccccc1N1CCN(C(c2ccc(Cl)cc2)c2nnnn2C(C)(C)C)CC1 (configuration not stated),i,-2,-3,100*,0,119*,i,i,-1.2,-22
O=C(Cc1c(F)cccc1Cl)N/N=C/c1cccnc1,i,0,-2,i,4,-2,·,·,·,·
O=c1cc(C(F)(F)F)[nH]c2ccc(C(F)(F)F)cc12,i,46,-1,100*,10,34,34%*,i,-0.95,-15
O=S1(=O)CC/C(=N\O)c2ccccc21,i,3,1,25*,1,4,i,i,-1.2,-4
Fc1ccc(NCc2cccnc2)cc1,i,0,12,100*,0,-7,i,i,-1.2,-2
COc1ccc(CNC(=O)CCS(=O)(=O)c2ccc3c(c2)CC(C)N3C(=O)C2CC2)cc1 (configuration not stated),i,-1,1,i,1,-8,·,·,·,·
COc1ccc(S(=O)(=O)N2CCC(C(=O)NCc3ccncc3)CC2)cc1C,i,2,8,i,-2,-4,·,·,·,·
CC1(C)CC(=O)C(N=Nc2ccc3ncsc3c2)=C(O)C1,i,1,-10,i,1,7,·,·,·,·
Cc1ccc(NC(=O)/C(=C/c2ccco2)c2ccccc2)c(C)c1,i,1,4,i,-4,9,·,·,·,·
SMILES,ANO1 activ,CRFR2-BP ag,Cardiac RTF inh,ANO1 block,cardiac RTF act,CRFBP-R2 block,TMEM16A reconf,TMEM16A Ca cntr,Parental YFP cnt,ClC-1 inh
CC1CCN(c2ncnc3c2cnn3Cc2ccc(Cl)cc2)CC1,i,8,-10,i,9,-59,i,i,-0.96,-10
CCOc1ccc2nc(NC(=O)CCC(=O)c3cccs3)sc2c1,i,2,-27,i,12,5,·,·,·,·
Cc1cc(C(=O)CSc2n[nH]c(-c3ccccc3F)n2)c(C)n1Cc1cccs1,i,0,3,100*,-1,30,i,i,-1.1,-4
O=C(c1ccc2c(c1)OCO2)C1CCCN(Cc2ccc(OC(F)F)cc2)C1 (configuration not stated),i,1,5,25*,-6,7,21%*,i,-1,-14
Fc1ccc(N2CCN(c3nc(-c4ccco4)cc(C(F)(F)F)n3)CC2)cc1,i,1,2,i,1,-18,·,·,·,·
O=C(Nc1ccc(N2CCOCC2)cc1)c1ccc([N+](=O)[O-])o1,i,0,4,i,-3,5,·,·,·,·
COc1ccccc1NC(=O)c1ccc(C(=O)c2ccccc2)o1,i,-1,-8,100*,3,12,19%*,i,-0.96,1
O=C(C[n+]1ccccc1)Nc1ccccc1[N+](=O)[O-],i,-1,0,i,-8,3,·,·,·,·
S=C(NCCCc1ccccc1)Nc1ccccc1,i,0,-5,i,0,9,·,·,·,·
Cc1cc(=O)c(C(=O)O)cn1Nc1ccc(Cl)cc1,i,0,-3,i,-6,4,·,·,·,·
CCOc1ccccc1N1CCN(C(=O)c2cc3cc(OC)ccc3[nH]2)CC1,i,-1,7,i,-3,1,·,·,·,·
